Our source for the sensor-assay potency score (higher = more potent) values is the OligoGym collection.
Also: reference of the scale not given here.

The target of the first assay is PGLYRP2. Nature of the assay: pooled miR-30 sensor sort-seq; sequence = guide strand. The following applies: shRNA.
TTTTGTAGCATCTGGAGTGTTG yielded a sensor-assay potency score (higher = more potent) of -0.0388. Still for that read-out and setting: the same measure for ATCTCTTAGAGACACTCCTGGC: -0.911; for TAGTCTCCAAGGATGACCCCAT: -0.15. Regarding TTCTCGTACGTCATGTCGGGCC, the sensor-assay potency score (higher = more potent) was -0.387. Regarding TCGTACACGTAGCCGTCCGAGC, the sensor-assay potency score (higher = more potent) was -1.66.

On to TAGCAATCCGAGTAGGATCCAG, for which the sensor-assay potency score (higher = more potent) was -0.509. As for TCTGGGTCTGGGAACCTCGGAG, the sensor-assay potency score (higher = more potent) is -0.74. The same measure, in the same setting: the same measure for TTCTGCCGTCGGAAGTTGCTGC: -0.417. On the same count and under the same terms, the same measure for TTGGCTCATGCACTGAAGCTGG: -0.819. On to ATCTGCAGTGGTGACATCTGGA, for which the sensor-assay potency score (higher = more potent) was -0.549.

A further assay deals with PGR. The assay is described as above. The following applies: shRNA.
The sequence TTGACTTCGTAGCCCTTCCAAA showed a sensor-assay potency score (higher = more potent) of -1.29. The same measure, in the same setting: the same measure for TCAACTGTATGTCTTGACCTGG: -0.016. TTCGTCTTCCAGCAGCTGCCGA gave a sensor-assay potency score (higher = more potent) of -0.877. Sequence TGTAAGTTGATAGAAACGCTGT yielded a sensor-assay potency score (higher = more potent) of 0.269. The same measure, in the same setting: the same measure for TTGTGTTGTCATGTCCTGCATA: -0.728; for TTCTTGGCTAACTTGAAGCTTG: -0.748.

For the sequence TTGTTTGACAAGATCATGCAAG, the sensor-assay potency score (higher = more potent) is -0.044.

The sequence TTGATTAAGACTTGTCAGCAAA yielded a sensor-assay potency score (higher = more potent) of -0.954. TAGTTGATTAAGACTTGTCAGC: the sensor-assay potency score (higher = more potent) was -0.703. In the case of TTGAAGCTTGACAAACTCCTGT, the sensor-assay potency score (higher = more potent) stood at 0.608.

In the case of TAAGTTGATAGAAACGCTGTGA, the sensor-assay potency score (higher = more potent) worked out at 0.39. Sequence TAACTTCAGACATCATTTCTGG returned a sensor-assay potency score (higher = more potent) of -0.00174.

The target of a further assay is PHACTR4. Described as above. The following applies: shRNA.
TTCTTTAACATGGCATCGCTTG showed a sensor-assay potency score (higher = more potent) of -0.642. The sequence TTAAACCTCAGAATCTTCCTGG yielded a sensor-assay potency score (higher = more potent) of 0.724. Regarding TTTCGCATAGATATTTTCCGTT, the sensor-assay potency score (higher = more potent) was -0.285. On to TTGATAACAATGTACCACTGTT, for which the sensor-assay potency score (higher = more potent) is -0.00481. Take TTCATCTTCTTCATCTCGGTAC: the sensor-assay potency score (higher = more potent) worked out at 0.467.

As to TTCCAGTTGAGCCTAGTCGTTT, the sensor-assay potency score (higher = more potent) was -1.14. For the sequence TTTGATAACAATGTACCACTGT, the sensor-assay potency score (higher = more potent) worked out at 0.882.

The sequence TTCCTTTTTCTGATCTTCCTGC registered a sensor-assay potency score (higher = more potent) of 0.429.

Sequence TTAGGTTGCAATATATTGCGTT showed a sensor-assay potency score (higher = more potent) of 0.996.

In the case of TCTTGAAGTACAATACACCAGG, the sensor-assay potency score (higher = more potent) was -0.827. TTGACTGAGCTTTCTAGTGAGC had a sensor-assay potency score (higher = more potent) of -0.776. TTCATGAACCTCCATCTCGGAG returned a sensor-assay potency score (higher = more potent) of -1.12.

For the next assay, the target named is PHF15. The description is as above. Conditions: shRNA.
With TTGACCTCATCGTTGTCTGCTA, the sensor-assay potency score (higher = more potent) is -0.147. Turning to TGTCGCATGACTGTCAGTGGTG, the sensor-assay potency score (higher = more potent) was -0.605. In turn, TTGTCCACCTCGTCGGTCTTGG came in with a sensor-assay potency score (higher = more potent) of -0.798. On the same count and under the same terms, the same measure for TAGATGTCGCATGACTGTCAGT: -1.14; for TTCAATAAGTTTCATCTGCAGG: -0.499.
